Measurements taken from ChEMBL document CHEMBL4513156, “CO-ADD screening of NCPRI (Romania) compounds”.
Entries with a potency or affinity are not part of this list.

Legend:
Klebsiella pneumoniae = conditions: Concentration 32 ug.mL-1; ASSAY_TEST Inhibition of Bacterial Growth; detection method Absorption (OD600); MEDIA CAMHB; plate type 384well; NBS; CORNING #3640; time 18 hr
Candida albicans = conditions: 32 ug/mL
Cryptococcus neoformans = conditions: Concentration 32 ug.mL-1; ASSAY_TEST Inhibition of Fungal Growth; detection method Resazurin; Absorption (OD600-OD570); plate type 384well; NBS; CORNING #3640

O=C(N/N=C/C[C@@H]1[C@@H](/C=C/[C@@H](O)COc2cccc(Cl)c2)[C@H](O)C[C@@H]1O)c1ccncc1
Inhibition (Klebsiella pneumoniae): 18.63%
Inhibition (Candida albicans): 0.21%
Inhibition (Cryptococcus neoformans): -81.79%

O=C(N/N=C1/C[C@@H]2[C@@H](C(=O)O)[C@H]1C[C@H]2Cl)c1ccncc1
Inhibition (Klebsiella pneumoniae): 18.24%
Inhibition (Candida albicans): 7.78%
Inhibition (Cryptococcus neoformans): -56.2%

NNC(=O)c1ccncc1 [ISONIAZID]
Inhibition (Klebsiella pneumoniae): 18.82%
Inhibition (Candida albicans): 0.98%
Inhibition (Cryptococcus neoformans): -55.93%

O=C(ON/N=C/[C@@H]1[C@@H]2C[C@H](Cl)[C@H]1C[C@H]2O)c1ccncc1
Inhibition (Klebsiella pneumoniae): 14.1%
Inhibition (Candida albicans): 5.82%
Inhibition (Cryptococcus neoformans): -97.88%

O=C(N/N=C1\CC[C@@H]2[C@H]1[C@H](OC(=O)c1ccccc1)C[C@@H]2OC(=O)c1ccccc1)c1ccncc1
Inhibition (Klebsiella pneumoniae): 13.57%
Inhibition (Candida albicans): 12.8%
Inhibition (Cryptococcus neoformans): -65.69%

O=C(NNC(=O)[C@@H]1C[C@H](C(=O)O)[C@@H]2CC=C[C@@H]21)c1ccncc1
Inhibition (Klebsiella pneumoniae): 15.82%
Inhibition (Candida albicans): 1.29%
Inhibition (Cryptococcus neoformans): -37.2%

COC(=O)CCCCCC[C@@H]1[C@@H](/C=N/NC(=O)c2ccncc2)[C@H](OC(=O)c2ccccc2)C[C@@H]1O
Inhibition (Klebsiella pneumoniae): 15.74%
Inhibition (Candida albicans): 0.87%
Inhibition (Cryptococcus neoformans): -95.25%

O=C(N/N=C/C[C@@H]1[C@@H](/C=C/[C@@H](O)COc2ccccc2)[C@H](O)C[C@@H]1O)c1ccncc1
Inhibition (Klebsiella pneumoniae): 13.01%
Inhibition (Candida albicans): 0.82%
Inhibition (Cryptococcus neoformans): -89.18%

O=C(N/N=C1\C[C@@H]2[C@H](COC(c3ccccc3)(c3ccccc3)c3ccccc3)C[C@H](CO)[C@@H]2C1)c1ccncc1
Inhibition (Klebsiella pneumoniae): 2.31%
Inhibition (Candida albicans): 12.2%
Inhibition (Cryptococcus neoformans): -65.69%

O=C(NN=CC[C@@H]1[C@@H](/C=C/[C@@H](O)CCc2ccccc2)[C@H](O)C[C@@H]1O)c1ccncc1
Inhibition (Klebsiella pneumoniae): 16.12%
Inhibition (Candida albicans): -1.24%
Inhibition (Cryptococcus neoformans): -90.23%

O=C(N/N=C/COc1cccc(Cl)c1)c1ccncc1
Inhibition (Klebsiella pneumoniae): 5.99%
Inhibition (Candida albicans): 1.44%
Inhibition (Cryptococcus neoformans): -88.39%

O=C(NNC(=O)c1cccc([N+](=O)[O-])c1C(=O)O)c1ccncc1
Inhibition (Klebsiella pneumoniae): 15.09%
Inhibition (Candida albicans): 1.9%
Inhibition (Cryptococcus neoformans): -5.54%

O=C(N/N=C1/C[C@@H]2[C@H](COC(c3ccccc3)(c3ccccc3)c3ccccc3)C[C@H](COC(c3ccccc3)(c3ccccc3)c3ccccc3)[C@@H]2C1)c1ccncc1
Inhibition (Klebsiella pneumoniae): -5.52%
Inhibition (Candida albicans): 2.84%
Inhibition (Cryptococcus neoformans): -17.15%

O=C(N/N=C/CCCO)c1ccncc1
Inhibition (Klebsiella pneumoniae): 3.72%
Inhibition (Candida albicans): 0.75%
Inhibition (Cryptococcus neoformans): -50.92%

CC(C)(C)[Si](C)(C)OC[C@H]1[C@H](CC=NNC(=O)c2ccncc2)[C@H](O)C[C@@H]1O[Si](C)(C)C(C)(C)C
Inhibition (Klebsiella pneumoniae): 19.31%
Inhibition (Candida albicans): 3.64%
Inhibition (Cryptococcus neoformans): -64.37%

O=C(N/N=C1\C[C@@H]2[C@@H](CO)[C@H]1C[C@H]2Cl)c1ccncc1
Inhibition (Klebsiella pneumoniae): 21.63%
Inhibition (Candida albicans): -0.38%
Inhibition (Cryptococcus neoformans): -60.68%

CC(C)(C)[Si](C)(C)OCC1C2C[C@H]3C1[C@@H]3/C2=N/NC(=O)c1ccncc1 (some centres undefined)
Inhibition (Klebsiella pneumoniae): 15.16%
Inhibition (Candida albicans): -2%
Inhibition (Cryptococcus neoformans): -48.28%

O=C(N/N=C/C[C@@H]1[C@@H](CO)[C@H](O)C[C@@H]1O)c1ccncc1
Inhibition (Klebsiella pneumoniae): 16.63%
Inhibition (Candida albicans): 0.37%
Inhibition (Cryptococcus neoformans): -75.19%

O=C(NNC(=O)[C@@H]1C[C@H](C(=O)O)[C@@H]2CCC[C@@H]21)c1ccncc1
Inhibition (Klebsiella pneumoniae): 17.49%
Inhibition (Candida albicans): 2.57%
Inhibition (Cryptococcus neoformans): -51.45%

O=C(N/N=C1/C2C[C@H]3C(C2CO)[C@H]13)c1ccncc1 (some centres undefined)
Inhibition (Klebsiella pneumoniae): 15.76%
Inhibition (Candida albicans): 0.37%
Inhibition (Cryptococcus neoformans): -50.92%

COC(=O)CCCCCC[C@@H]1[C@@H](/C=N/NC(=O)c2ccncc2)[C@H](O)C[C@@H]1O
Inhibition (Klebsiella pneumoniae): 5.87%
Inhibition (Candida albicans): 0.11%
Inhibition (Cryptococcus neoformans): -95.51%

O=C(N/N=C1/C2C[C@H]3C(C2C(=O)O)[C@@H]13)c1ccncc1 (some centres undefined)
Inhibition (Klebsiella pneumoniae): 8.85%
Inhibition (Candida albicans): 0.22%
Inhibition (Cryptococcus neoformans): -16.35%

CC(C)(C)[Si](C)(C)O[C@H](/C=C/[C@@H]1[C@@H](CC=NNC(=O)c2ccncc2)[C@@H](O)C[C@H]1O[Si](C)(C)C(C)(C)C)CCc1ccccc1
Inhibition (Klebsiella pneumoniae): 11.71%
Inhibition (Candida albicans): 0.84%
Inhibition (Cryptococcus neoformans): -66.75%

O=C(NN=C[C@H]1[C@H]2CC(O)OC[C@H]2C[C@H]1O)c1ccncc1 (some centres undefined)
Inhibition (Klebsiella pneumoniae): 2.56%
Inhibition (Candida albicans): 3.89%
Inhibition (Cryptococcus neoformans): -80.47%

O=C(N/N=C1/C[C@H]2[C@H](CO)[C@@H]1C[C@@H]2Cl)c1ccncc1
Inhibition (Klebsiella pneumoniae): 18.7%
Inhibition (Candida albicans): 2.15%
Inhibition (Cryptococcus neoformans): -80.47%

O=C(NN=CC[C@@H]1[C@@H](COC2CCCCO2)[C@H](OC2CCCCO2)C[C@@H]1O)c1ccncc1 (some centres undefined)
Inhibition (Klebsiella pneumoniae): 4.99%
Inhibition (Candida albicans): 1.39%
Inhibition (Cryptococcus neoformans): -44.06%

O=C(NN=C[C@H]1[C@@H]2CCO[C@@H]2C[C@@H]1O)c1ccncc1
Inhibition (Klebsiella pneumoniae): 9.72%
Inhibition (Candida albicans): 2.27%
Inhibition (Cryptococcus neoformans): -54.08%

O=C1C[C@H]2[C@H](/C=N/NC(=O)c3ccncc3)[C@H](C[C@@H]2Cl)O1
Inhibition (Klebsiella pneumoniae): 20.57%
Inhibition (Candida albicans): 3.46%
Inhibition (Cryptococcus neoformans): -80.73%
